Source: PubChem BioAssay
Rab9 prom act = activators of Rab9 promoter | Huh7 Rab9 promoter-luciferase reporter, luminescence, 24 h | Potency, µM (doses to about 9.22 µM), without a hit: at the highest dose activation, negative = inhibition, most hits filed as activators | 320,000 compounds, 2.8% hits; note: % of control where 0% means no effect; nearly all actives have a fitted effect of over 60% in size
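Steps: seed 1500 Huh7 Rab9-luc cells per well, rest 2 h at 37 °C; add compound in DMSO; incubate 24 h; add luciferase reagent, 10 min ambient; read luminescence.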
Luc counter = Kinase-Glo luciferase inhibition (counter-screen). Kinase-Glo luciferase, ATP luminescence, 8 min. Q27757. Potency, µM (titrated, usually from 38.3 µM), without a hit: top-dose activity change, negative = inhibition, hits mostly inhibitors. AID 1379. 200,000 compounds, 0.28% hits; note: % is set by controls: 0 for no effect and ±100 for the full control effect; nearly all actives have a fitted effect of over 60% in size
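Kinase-Glo luciferase light output from ATP and luciferin was measured with 10 uM ATP, within the enzyme's linear range. Buffer: 50 mM imidazole pH 7.2, 50 mM KCl, 7 mM MgCl2, 0.01% Tween 20, 0.05% BSA; luminescence read after 8 min at ambient temperature.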
NPC1 prom act = activates the NPC1 promoter | AID 485313 | Potency, µM (titrated, usually from 9.22 µM), inactives show at the highest dose activation, actives largely listed as activators | 320,000 compounds, 2.4% hits | Huh7 NPC1 promoter luciferase reporter, 24 h; note: % of control where 0% means no effect; nearly all actives have a fitted effect of over 60% in size
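Compounds in DMSO were transferred onto Huh7 NPC1-luciferase reporter cells pre-incubated 2 h; after 24 h at 37 °C, Amplite reagent was dispensed and luminescence recorded 10 min later.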
ELG1 genotoxic = genotoxicity induction in ELG1-luciferase HEK293T cells; HEK293T ELG1-luciferase reporter, luminescence, 16 h; Potency, µM (top dose mostly 46 µM), for inactives: at the top dose activity change, positive = activation, most hits filed as activators; 330,000 compounds, 1.3% hits; AID 504466; note: % of control where 0% means no effect; nearly all actives have a fitted effect of over 60% in size
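HEK293T cells expressing luciferase-tagged ELG1 were exposed to compound or DMSO vehicle for 16 hr at 37 °C and 5% CO2. Luciferase activity was then measured with ONE-Glo after 30 min at room temperature.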
FLuc counter = firefly luciferase modulation, counter-screen for miR-21 project; P08659; purified FLuc, Km substrates, luminescence inhibition; Potency, µM (highest dose often 57.5 µM), for inactives: at the top dose activity change, negative = inhibition, usual class: inhibitors; 360,000 compounds, 6.9% hits; AID 588342;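 note: plate controls were vehicle for no effect and reference inhibitor for full effect; nearly all actives have a fitted effect of over 55% in size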
Target sequence (P08659 whole entry, looked up): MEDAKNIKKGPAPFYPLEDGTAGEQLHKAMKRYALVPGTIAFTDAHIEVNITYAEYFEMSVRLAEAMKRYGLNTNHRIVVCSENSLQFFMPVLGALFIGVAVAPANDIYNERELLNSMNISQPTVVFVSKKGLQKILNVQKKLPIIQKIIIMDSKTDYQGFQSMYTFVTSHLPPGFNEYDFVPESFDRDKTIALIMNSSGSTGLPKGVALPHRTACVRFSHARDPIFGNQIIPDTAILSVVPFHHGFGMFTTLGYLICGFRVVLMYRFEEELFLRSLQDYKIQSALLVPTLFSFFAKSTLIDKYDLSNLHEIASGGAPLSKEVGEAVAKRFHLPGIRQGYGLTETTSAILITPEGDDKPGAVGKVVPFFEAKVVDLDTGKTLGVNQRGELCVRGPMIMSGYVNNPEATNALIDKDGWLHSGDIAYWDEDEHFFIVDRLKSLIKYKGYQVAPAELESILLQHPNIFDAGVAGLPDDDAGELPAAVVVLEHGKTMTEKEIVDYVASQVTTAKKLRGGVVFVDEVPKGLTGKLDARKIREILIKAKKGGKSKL
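Purified P. pyralis luciferase, 10 nM final, with Km-level 10 uM D-luciferin and 10 uM ATP in 50 mM Tris acetate pH 7.5, 10 mM Mg acetate, 0.01% Tween-20, 0.05% BSA; 6-point qHTS titration about 60 µM downward; luminescence read.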
SMN2 splice up = increases expression of the SMN2 splice variant. HEK293 SMN2-luciferase splicing reporter, luminescence, 30-36 h. Potency, µM (series often up to 46.1 µM), inactives show at the top dose activity change, positive = activation, usual class: activators. 210,000 compounds, 2.8% hits. AID 1458; note: % of control where 0% means no effect; nearly all actives have a fitted effect of over 55% in size
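HEK293 cells carry an SMN2 minigene-luciferase reporter in which exon 7 inclusion puts luciferase in frame. Cells were seeded at 2000 cells/well, attached for 10-12 hours, then exposed to compounds for 30-36 hours at 37C before ONE-Glo luminescence.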
Active calls of the source: *; ? = inconclusive; · = no result shown; [ ] = remark or other dose. Shown are actives, neighbours in structure and some others; about 7.5% of the full set was active somewhere. Calls come from the whole dose curve; as a rule, active = well fitted curve in the direction sought with a large enough effect; inconclusive = small, poorly fitted or top-dose-only effect, or another doubt; inactive = no such curve, though single readings can be large; an effect the other way counts as inactive or inconclusive. Potency is the fitted concentration of half-maximal effect.

SMILES	Rab9 prom act	Luc counter	NPC1 prom act	ELG1 genotoxic	FLuc counter	SMN2 splice up
CC1CCN(C(=O)CSc2nnc(-c3cccs3)o2)CC1	21%	·	13%	20%	-14%	·
CCc1ccccc1NC(=O)Cn1nc(CC)n2c(cc3sccc32)c1=O	·	·	·	·	4%	-2%
Cc1cc(NC(=O)c2cnn3cccnc23)no1	?	-8%	?	4.1µM*	?	?
CC(C)(C)c1ccc(-c2noc(CCC(=O)NCc3ccco3)n2)cc1	-15%	-1%	-20%	-8%	2.7µM*	-49%
N#Cc1ccccc1NS(=O)(=O)c1cc2c3c(c1)CCN3C(=O)CC2	-7%	·	-4%	9%	-2%	·
CC(C)(C)c1ccc(-c2nnc(SCC(=O)NC3CC3)o2)cc1	?	·	?	10%	4.3µM*	·
CN(C)C(=O)c1ccc(-c2nc(N(C)C)c3ccccc3n2)cc1	·	11µM*	·	·	·	25%
CCOc1ccc(/C=C2\SC(=S)N(CCC(=O)Nc3ccccc3C(=O)O)C2=O)cc1	?	·	2%	6%	15µM*	·
CC1=C(C(=O)Nc2cccnc2)C(c2cccc(F)c2)n2nc(SCc3ccccc3)nc2N1 (stereo not drawn)	·	·	·	·	0%	10%
CCOC(=O)c1c(C)[nH]c(C(=O)OCc2ccccc2)c1C	0.63µM*	·	1.3µM*	1.8µM*	2.1µM*	·
COc1ccc2[nH]c3c(NCCC4=CCCCC4)ncnc3c2c1	-16%	-2%	-23%	-3%	11µM*	-34%
O=C(O)CCc1ccc(-c2ccc(Br)cc2)n1Cc1ccco1	-6%	1%	-3%	-1%	4%	-6%
Cc1ccc(CSc2nnc(SCC(=O)N/N=C/c3ccccc3OCC(=O)O)s2)cc1	-4%	·	-2%	0%	1.5µM*	·
O=C(NC(=S)Nc1ccc2c(c1)C(=O)c1ccccc1C2=O)c1ccc(F)cc1	?	-7%	?	?	17µM*	11µM*
Cc1ccc(-c2nnc(NC(=O)c3c(F)cccc3Cl)s2)cc1	10%	·	12%	7%	-11%	·
COc1ccc(C(=O)NNc2ncnc3c2cnn3-c2ccc(C)cc2C)cc1	·	·	·	·	-11%	·
CCc1ccc(CNC(=O)Cc2ccc(NC(=O)C3=C(C)OCCS3)cc2)cc1	10%	·	?	?	2.4µM*	·
O=C1CCCC(O)=C1C=Nc1ccc(O)cc1	2%	1%	6%	2%	-13%	-19%
O=C(Nc1ccc(NC(=O)c2ccco2)cc1)c1ccc2c(c1)OCO2	7%	?	4%	?	0%	12%
O=C(CCC1CCCC1)Nc1cc(Cl)ccc1N1CCOCC1	-4%	·	-5%	-1%	1%	·
Nc1ccc(-c2nc3ccc(N)cc3[nH]2)cc1	?	-12%	?	-8%	15µM*	?
O=C(c1cc(COc2ccc(F)cc2F)on1)N1CC2C[C@@H]3CC1C[C@H](C2)C3	?	·	?	12%	17µM*	·
CCCNC(=O)c1ccccc1NC(=O)CN(c1ccccc1)S(=O)(=O)N(C)C	0%	·	0%	-3%	-1%	·
Cc1ccc(-c2nc(-c3nccc4ccccc34)oc2-c2ccccc2)cc1	3.2µM*	-15%[7.66 µM]	?	?	3µM*	3.5µM*
CCOC(=O)c1sc(NC(=O)c2ccc(S(=O)(=O)N(C)C)cc2)cc1C	-6%	2%	-10%	-20%	-26%	-19%
O=C(O)CCCn1c(O)c(C=C2N=c3ccccc3=N2)sc1=S	-5%	·	-10%	11%	6µM*	·
Cc1ccc(NC(=S)Nc2cc(C)on2)cc1	2.8µM*	·	1.4µM*	?	27µM*	·
